In PubChem BioAssay AID485290 (National Center for Advancing Translational Sciences (NCATS), 2010):
About 990 (0.28%) of roughly 350,000 compounds were called active. About 2% were inconclusive and are not listed. Calls come from the whole dose curve; as a rule, active = well fitted inhibition curve with a large enough effect; inconclusive = small, poorly fitted or top-dose-only effect; inactive = no such curve, though single readings can be large or run the other way. What follows is part of a selection rich in actives, with near analogues and random picks from the rest. Where a call stands in place of a potency, no number is given.

Target: Tyrosyl-DNA phosphodiesterase 1 (Homo sapiens) (UniProt Q9NUW8)
Sequence (Q9NUW8 whole entry, looked up): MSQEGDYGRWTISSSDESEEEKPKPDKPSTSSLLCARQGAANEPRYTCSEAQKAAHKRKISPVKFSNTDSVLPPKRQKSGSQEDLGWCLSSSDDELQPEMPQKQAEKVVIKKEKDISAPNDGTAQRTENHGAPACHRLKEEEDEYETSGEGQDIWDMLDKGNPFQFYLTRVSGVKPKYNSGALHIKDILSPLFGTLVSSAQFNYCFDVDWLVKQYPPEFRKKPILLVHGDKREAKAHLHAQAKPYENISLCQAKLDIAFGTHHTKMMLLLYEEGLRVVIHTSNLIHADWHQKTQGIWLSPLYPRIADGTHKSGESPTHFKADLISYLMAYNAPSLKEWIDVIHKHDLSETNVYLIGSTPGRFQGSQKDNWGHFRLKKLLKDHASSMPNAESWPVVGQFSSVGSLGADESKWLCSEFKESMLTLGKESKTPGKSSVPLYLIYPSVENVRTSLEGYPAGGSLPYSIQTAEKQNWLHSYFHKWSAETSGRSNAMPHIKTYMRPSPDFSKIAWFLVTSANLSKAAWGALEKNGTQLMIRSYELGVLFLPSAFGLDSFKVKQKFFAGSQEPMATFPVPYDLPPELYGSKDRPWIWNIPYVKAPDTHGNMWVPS
Experiment: qHTS Assay for Inhibitors of Tyrosyl-DNA Phosphodiesterase (TDP1); note: nearly all actives have a fitted effect of over 40% in size
Conditions: recombinant TDP1, AlphaScreen DNA substrate cleavage; series mostly up to 130 µM
Procedure, shortened: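 Steps: enzyme plus compound, 15 min RT; add biotin/phosphotyrosine-FITC oligonucleotide (15 nM final), react 5 min; add donor/acceptor beads (10 ug/ml final), 10 min; read AlphaScreen. Tdp1 at 1 nM final.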
Potency is the fitted concentration of half-maximal effect.

Question: How did the Potency turn out when `Cc1ccc(NC(=O)CCCn2c(=O)c3cccn3c3ccccc32)cc1Cl` was run?
Answer: The Potency was “inactive”.

Question: How did the Potency turn out when `Cc1ccccc1NC(=O)CN1C(=O)N/C(=C\c2cccn2-c2cccc(C(=O)O)c2)C1=O` was run?
Answer: The Potency was 1.41 µM (active).

Question: `C=CCn1c(CSc2nc3ccccc3s2)nnc1SCC(=O)NCc1ccco1` was tested. Which Potency did it give?
Answer: Its Potency is 50.1 µM (active).

Question: How did the Potency turn out when `COc1ccc(Nc2cc(C(=O)NCCCN(C)c3ccccc3)c3ccccc3n2)c(OC)c1` was run?
Answer: Its Potency is “inactive”.

Question: How did the Potency turn out when `O=C1c2ccccc2C(=O)N1c1ccc(S(=O)(=O)N2CCOCC2)c2ccccc12` was run?
Answer: Its Potency is “inactive”.

Question: Which Potency does the source give for `CC(O)c1nc2ccccc2n1Cc1ccc([N+](=O)[O-])cc1` (configuration not stated) here?
Answer: Its Potency is “inactive”.

Question: `Cc1ccnc2nc(C(=O)Nc3nnc(-c4ccccc4)o3)nn12` was tested. Which Potency did it give?
Answer: The Potency was 50.1 µM (active).

Question: With `O=[N+]([O-])c1ccc(S(=O)(=O)N2CCN(c3nc(-c4ccccc4)nc4ccccc34)CC2)cc1` as the compound, how does the Potency read?
Answer: The Potency was “inactive”.

Question: `CCCOc1ccc(NC(=O)CC2C(=O)N(c3ccccc3)C(=O)N2Cc2ccco2)cc1` (configuration not stated) was tested. Which Potency did it give?
Answer: The Potency was “inactive”.

Question: How did the Potency turn out when `CC(=O)NC(c1cccs1)c1cc(Cl)c2cccnc2c1O` (configuration not stated) was run?
Answer: Its Potency is “inactive”.

Question: For `COc1ccccc1NC(=O)C(=O)c1cc(C)n(-c2ccccc2F)c1C`, which Potency is on record?
Answer: Its Potency is “inactive”.

Question: `O=C(COC(=O)C12CC3CC(CC(C3)C1)C2)NCc1ccco1` was tested. Which Potency did it give?
Answer: Its Potency is “inactive”.

Question: How did the Potency turn out when `CCC1(C)CC(=O)c2c(ccc3oc(C(=O)Nc4ccc(C(C)=O)cc4)c(C)c23)O1` (configuration not stated) was run?
Answer: The Potency was “inactive”.

Question: How did the Potency turn out when `CCCCCCC1(C)NC(c2ccc3c(c2)OCO3)=CC(c2ccccc2O)N1` (configuration not stated) was run?
Answer: The Potency was “inactive”.

Question: How did the Potency turn out when `COC(=O)c1cc(NC(=O)C2C3C=CC(C3)C2C(=O)O)cc(C(=O)OC)c1` (configuration not stated) was run?
Answer: Its Potency is “inactive”.

Question: For `CC(Nc1ncnc2ccc(-c3ccc4c(c3)OCO4)cc12)c1ccco1` (configuration not stated), which Potency is on record?
Answer: The Potency was “inactive”.

Question: `O=C(O)c1ccc2c(c1)N(Cc1ccc(F)cc1)C(=O)c1ccccc1S2=O` (configuration not stated) was tested. Which Potency did it give?
Answer: Its Potency is “inactive”.

Question: With `O=C(CCC1CCCN(C(=O)c2ccc(F)c(F)c2)C1)N1CCN(c2ccccn2)CC1` (configuration not stated) as the compound, how does the Potency read?
Answer: Its Potency is “inactive”.

Question: With `O=C(CCC1CCCN(C(=O)Cc2ccc(F)cc2)C1)N1CCN(c2ccccn2)CC1` (configuration not stated) as the compound, how does the Potency read?
Answer: Its Potency is “inactive”.

Question: For `CCOC(=O)N1CCc2c(sc(NCc3cccc(F)c3)c2C(=O)Nc2ccccc2OCC)C1`, which Potency is on record?
Answer: The Potency was “inactive”.

Question: `Cc1ccc(S(=O)(=O)NC(N)=NCCC[C@@H](NC(=O)CNC(=O)c2ccccc2)C(=O)Nc2cc(C(F)(F)F)ccc2Cl)cc1` was tested. Which Potency did it give?
Answer: Its Potency is “inactive”.

Question: With `O=C(NCc1ccccn1)c1ccc2nc(-c3ccco3)c(-c3ccco3)nc2c1` as the compound, how does the Potency read?
Answer: Its Potency is 8.91 µM (active).

Question: Which Potency does the source give for `O=C(CNC(=O)c1ccc(Cl)c(C(F)(F)F)c1)OC(C(=O)Nc1cc(C(F)(F)F)ccc1Cl)c1ccccc1` (configuration not stated) here?
Answer: The Potency was “inactive”.

Question: Which Potency does the source give for `O=C(Nc1cccc2cccnc12)C(F)(F)F` here?
Answer: Its Potency is “inactive”.

Question: With `COc1ccc(CCNc2ncnc3c2cnn3-c2ccc(C)cc2)cc1` as the compound, how does the Potency read?
Answer: The Potency was “inactive”.

Question: For `COc1ccc(C(=O)N(Cc2ccccc2)Cc2ccc(OC)c(COc3ccc(NC(C)=O)cc3)c2)c(O)c1`, which Potency is on record?
Answer: Its Potency is “inactive”.

Question: For `O=C(O)CSc1ccc(S(=O)(=O)N2CCCC2)cn1`, which Potency is on record?
Answer: The Potency was “inactive”.

Question: With `CCc1cccc(C)c1N(C(=O)Cn1c(CO)nc2ccccc21)C(C)COC` (configuration not stated) as the compound, how does the Potency read?
Answer: Its Potency is “inactive”.

Question: Which Potency does the source give for `CCOC(=O)C1=NOC(Cn2cc(C(C)=O)c(=O)[nH]c2=O)C1` (configuration not stated) here?
Answer: The Potency was “inactive”.

Question: With `COc1ccc(Cc2nc3ccc(C(=O)NCc4ccccc4Cl)cc3o2)cc1` as the compound, how does the Potency read?
Answer: Its Potency is “inactive”.

Question: How did the Potency turn out when `CN(C)c1ccc(C(=O)NCC(=O)OC(C(=O)Nc2cc(C(F)(F)F)ccc2Cl)c2ccccc2)cc1` (configuration not stated) was run?
Answer: Its Potency is “inactive”.

Question: `CCOC(=O)C1=C(C)c2ccccc2OC1C(=O)OCC` (configuration not stated) was tested. Which Potency did it give?
Answer: Its Potency is “inactive”.

Question: With `Oc1ccc(Cl)cc1C1C=C(c2ccc3c(c2)OCO3)NC(c2ccc(F)c(Br)c2)N1` (configuration not stated) as the compound, how does the Potency read?
Answer: The Potency was “inactive”.

Question: How did the Potency turn out when `Cc1cc(C)c(C#N)c(N2CCC(C(N)=O)CC2)n1` was run?
Answer: The Potency was “inactive”.

Question: How did the Potency turn out when `CNS(=O)(=O)c1cccc(C(=O)OCC(=O)N2c3ccccc3NC(=O)C2(C)C)c1` was run?
Answer: Its Potency is 31.6 µM (active).

Question: How did the Potency turn out when `CC(C)COC(=O)c1ccc(NC(=O)C2C3C=CC(C3)C2C(=O)O)cc1` (configuration not stated) was run?
Answer: The Potency was “inactive”.

Question: For `CCOC(=O)C1=C(C)N=C2c3ccccc3C(=O)C2C1c1ccc(Br)cc1` (configuration not stated), which Potency is on record?
Answer: Its Potency is “inactive”.

Question: How did the Potency turn out when `CCCS(=O)(=O)Nc1cccc(-c2cn3ccsc3n2)c1` was run?
Answer: Its Potency is “inactive”.

Question: With `COC(=O)c1ccc(NC(=O)CCc2c(C)nn(-c3ccc(N4CCCC4)nn3)c2C)cc1` as the compound, how does the Potency read?
Answer: Its Potency is “inactive”.

Question: With `Cc1ccc(Nc2nc(N3CCOCC3)nc(N3CCOCC3)n2)cc1Cl` as the compound, how does the Potency read?
Answer: The Potency was 22.4 µM (active).

Question: With `Cc1cccc(N2CCN(S(=O)(=O)c3ccc4[nH]c(=O)c(=O)[nH]c4c3)CC2C)c1` (configuration not stated) as the compound, how does the Potency read?
Answer: Its Potency is 35.5 µM (active).

Question: With `Cc1cccc(N2CCN(c3ccc(C(=O)O)cc3NC(=O)c3ccccc3F)CC2C)c1` (configuration not stated) as the compound, how does the Potency read?
Answer: The Potency was “inactive”.

Question: With `CCOc1cccc(C(=O)Nc2nnc(S(=O)(=O)N(C)c3ccc(C)cc3)s2)c1` as the compound, how does the Potency read?
Answer: The Potency was “inactive”.

Question: `O=C(NCCCO)C(=O)Nc1c2c(nn1-c1ccccc1)CSC2` was tested. Which Potency did it give?
Answer: Its Potency is “inactive”.

Question: For `Cc1noc(C)c1-c1ccc2ncnc(NCc3ccc(F)c(F)c3)c2c1`, which Potency is on record?
Answer: The Potency was “inactive”.

Question: `CC(=O)Nc1cccc(NC(=O)CSc2nccn2Cc2ccc3c(c2)OCO3)c1` was tested. Which Potency did it give?
Answer: Its Potency is “inactive”.

Question: With `O=C1CCCC2=C1[C@@]1(CCC(c3ccccc3)C1)N=C(Nc1nc3ccccc3o1)N2` (some centres not stated) as the compound, how does the Potency read?
Answer: The Potency was “inactive”.

Question: How did the Potency turn out when `CO[C@@]12[C@@H](COC(N)=O)C3=C(C(=O)C(C)=C(N)C3=O)N1C[C@@H]1N[C@@H]12` was run?
Answer: The Potency was 35.5 µM (active).

Question: For `O=C(NCc1ccc2c(c1)CCN2C(=O)c1ccccc1)Nc1cc(F)ccc1F`, which Potency is on record?
Answer: The Potency was “inactive”.

Question: Which Potency does the source give for `COc1ccc(S(=O)(=O)Nc2cccc3cccnc23)c(N)c1` here?
Answer: The Potency was “inactive”.

Question: With `Cc1cccc(N2CCN(C(=O)c3ccc4c(c3)CCN4S(=O)(=O)c3ccccc3)CC2)c1C` as the compound, how does the Potency read?
Answer: Its Potency is “inactive”.

Question: `O=C(NCc1nnc(C(=O)Nc2ccc(C(F)(F)F)cc2Cl)o1)c1ccccc1` was tested. Which Potency did it give?
Answer: Its Potency is “inactive”.
